# Calls of active or inactive are those of the source. Rule for the calls: active = hit-call score of the fitted dose curve at least 0.9, where 1 is the maximum; inactive = score below 0.9.
# Columns and labels:
# Settings in all cases: mRNA level, 48 h; actives raise or lower the signal
# [1] = read-out: Cytochrome P450 (CYP24A1), CYP24A1 (gene 1591); assay: LTEA_HepaRG_CYP24A1: Life Technologies and Expression Analysis (LTEA) Assay for Cytochrome P450 (CYP24A1) using HepaRG (AID 2283478)
# In short: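 mRNA of CYP24A1 quantified by TaqMan qRT-PCR (ACTB/GAPDH/POLR2A normalization) after 48 h chemical exposure of HepaRG cells, top concentration 100 uM, half-log steps, 0.5% DMSO vehicle, duplicates. Curves fitted bidirectionally against DMSO baseline.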
# [2] = read-out: Cytochrome P450 (CYP1A2), CYP1A2 (gene 1544); assay: LTEA_HepaRG_CYP1A2: Life Technologies and Expression Analysis (LTEA) Assay for Cytochrome P450 (CYP1A2) using HepaRG (AID 2283479)
# In short: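 CYP1A2 transcript measured by TaqMan qRT-PCR against three housekeeping genes after 48-hour chemical exposure of HepaRG cells. Eight-point half-log series topping at 100 uM in 0.5% DMSO, duplicates; gain or loss fitted relative to vehicle.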
# [3] = read-out: Cytochrome P450 (CYP2B6), CYP2B6 (gene 1555); assay: LTEA_HepaRG_CYP2B6: Life Technologies and Expression Analysis (LTEA) Assay for Cytochrome P450 (CYP2B6) using HepaRG (AID 2283481)
# In short: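 CYP2B6 transcript level quantified by qRT-PCR against three housekeeping genes, fitted bidirectionally relative to DMSO. HepaRG cultures received chemicals for 48 h, 8-point half-log series from 100 uM in 0.5% DMSO, duplicate wells, serum-free induction medium.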
# [4] = read-out: Cytochrome P450 2C19 (Homo sapiens) (UniProt P33261); assay: LTEA_HepaRG_CYP2C19: Life Technologies and Expression Analysis (LTEA) Assay for CYP2C19 using HepaRG (AID 2283482)
# In short: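 CYP2C19 transcript levels by qRT-PCR, normalized to three housekeeping genes, in HepaRG cells after 48 h chemical exposure. Eight-point half-log series topping at 100 uM, 0.5% DMSO vehicle. Increases and decreases both fitted against DMSO.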
# CYP2C8 (gene 1558) = assay: LTEA_HepaRG_CYP2C8: Life Technologies and Expression Analysis (LTEA) Assay for CYP2C8 using HepaRG (AID 2283483)
# In short: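 CYP2C8 expression measured by TaqMan qRT-PCR and normalized to three housekeeping genes. HepaRG cultures were treated for 48 h with an eight-point half-log series topping at 100 uM, vehicle 0.5% DMSO, duplicates; fitted both directions against DMSO.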
# CYP2C9 (gene 1559) = assay: LTEA_HepaRG_CYP2C9: Life Technologies and Expression Analysis (LTEA) Assay for CYP2C9 using HepaRG (AID 2283484)
# In short: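 CYP2C9 transcript level, quantified by TaqMan qRT-PCR against three housekeeping genes, was fitted bidirectionally relative to 0.5% DMSO. HepaRG cultures were treated 48 h, in duplicate, at eight half-log concentrations topping at 100 uM.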
# CYP2E1 (gene 1571) = assay: LTEA_HepaRG_CYP2E1: Life Technologies and Expression Analysis (LTEA) Assay for CYP2E1 using HepaRG (AID 2283485)
# In short: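 CYP2E1 transcript measured by Fluidigm qRT-PCR against three housekeeping genes in human HepaRG cells treated 48 h (top 100 uM, half-log steps, 0.5% DMSO vehicle). Gain or loss fitted relative to DMSO baseline.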
# CYP4A11 (gene 1579) = assay: LTEA_HepaRG_CYP4A11: Life Technologies and Expression Analysis (LTEA) Assay for CYP4A11 using HepaRG (AID 2283486)
# In short: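 Readout is CYP4A11 transcript level by qRT-PCR, normalized to three housekeeping genes and fitted bidirectionally against 0.5% DMSO. Human HepaRG cells were treated 48 h, in duplicate, with an 8-point half-log series topping at 100 uM.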
# [5] = read-out: Cytochrome P450 3A4 (Homo sapiens) (UniProt P08684); assay: LTEA_HepaRG_CYP3A4: Life Technologies and Expression Analysis (LTEA) Assay for CYP3A4 using HepaRG (AID 2283487)
# In short: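 Differentiated HepaRG cells in serum-free induction medium exposed in duplicate for 48 h to 8 half-log concentrations up to 100 uM in 0.5% DMSO. CYP3A4 mRNA measured by qRT-PCR normalized to ACTB, GAPDH and POLR2A; bidirectional fit versus DMSO.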
# [6] = read-out: Pro-epidermal growth factor (Homo sapiens) (UniProt P01133); assay: LTEA_HepaRG_EGF: Life Technologies and Expression Analysis (LTEA) Assay for Epidermal growth factor (EGF) using HepaRG (AID 2283489)
# In short: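 EGF transcript measured by Fluidigm TaqMan qRT-PCR with three housekeeping genes for normalization, 48 h after dosing HepaRG cultures in duplicate (top 100 uM, half-log steps, 0.5% DMSO vehicle). Gain or loss relative to DMSO fitted.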
# [7] = read-out: Early growth response protein 1 (EGR1) transcription factor, EGR1 (gene 1958); assay: LTEA_HepaRG_EGR1: Life Technologies and Expression Analysis (LTEA) Assay for Early growth response protein 1 (EGR1) transcription factor using HepaRG (AID 2283490)
# In short: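 EGR1 transcript levels quantified by qRT-PCR (Fluidigm arrays) against three housekeeping genes after 48 h chemical exposure of HepaRG cells. Eight-point half-log series topping at 100 uM, 0.5% DMSO vehicle, analyzed for gain or loss.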
# [8] = read-out: Ezrin (EZR), EZR (gene 7430); assay: LTEA_HepaRG_EZR: Life Technologies and Expression Analysis (LTEA) Assay for Ezrin (EZR) using HepaRG (AID 2283491)
# In short: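 Differentiated human HepaRG cells, 48 h after plating, were exposed in serum-free induction medium for 48 hours to eight half-log concentrations up to 100 uM in 0.5% DMSO. EZR mRNA was measured by TaqMan qRT-PCR, normalized to ACTB, GAPDH and POLR2A, and fitted bidirectionally against DMSO.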
# [9] = read-out: Cytochrome P450 3A7 (Homo sapiens) (UniProt P24462); assay: LTEA_HepaRG_CYP3A7: Life Technologies and Expression Analysis (LTEA) Assay for CYP3A7 using HepaRG (AID 2283492)
# In short: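 CYP3A7 transcript measured by qRT-PCR (ACTB, GAPDH, POLR2A normalization) after 48 h chemical exposure of HepaRG cells in duplicate. Eight half-log concentrations, maximum 100 uM, 0.5% DMSO vehicle; bidirectional curve fitting against DMSO baseline.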
# CYP3A5 (gene 1577) = assay: LTEA_HepaRG_CYP3A5: Life Technologies and Expression Analysis (LTEA) Assay for CYP3A5 using HepaRG (AID 2283493)
# In short: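 mRNA levels were quantified by qRT-PCR on Fluidigm arrays and normalized to three housekeeping genes. Differentiated HepaRG cells received 48 h exposure (top 100 uM, half-log steps, 0.5% DMSO vehicle, duplicate); bidirectional fitting versus DMSO.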
# [10] = read-out: Fatty Acid-Binding Protein 1 (FABP1), FABP1 (gene 2168); assay: LTEA_HepaRG_FABP1: Life Technologies and Expression Analysis (LTEA) Assay for Fatty Acid-Binding Protein 1 (FABP1) using HepaRG (AID 2283494)
# In short: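 FABP1 expression by TaqMan qRT-PCR, normalised to three housekeeping genes, in HepaRG cells after 48 h chemical treatment. Eight-point half-log series topping at 100 uM in 0.5% DMSO, duplicates; gain or loss fitted relative to vehicle.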
# [11] = read-out: Cytochrome P450 4A22 (Homo sapiens) (UniProt Q5TCH4); assay: LTEA_HepaRG_CYP4A22: Life Technologies and Expression Analysis (LTEA) Assay for Cytochrome P450 4A22 (CYP4A22) using HepaRG (AID 2283495)
# In short: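 Gene expression measured by qRT-PCR against three housekeeping genes (ACTB, GAPDH, POLR2A), with gain or loss fitted relative to 0.5% DMSO vehicle. HepaRG cultures received 48 h chemical treatment, top concentration 100 uM, half-log steps, duplicate wells.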
# [12] = read-out: Cytochrome P450 7A1 (Homo sapiens) (UniProt P22680); assay: LTEA_HepaRG_CYP7A1: Life Technologies and Expression Analysis (LTEA) Assay for Cytochrome P450 7A1 (CYP7A1) using HepaRG (AID 2283496)
# In short: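 HepaRG, 48 h exposure, 8-pt half-log series from 100 uM, 0.5% DMSO vehicle, duplicates. Readout: TaqMan qRT-PCR mRNA vs three housekeeping genes; bidirectional curve fit against DMSO baseline.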
# [13] = read-out: Glutathione S-Transferase (GSTA2), GSTA2 (gene 2939); assay: LTEA_HepaRG_GSTA2: Life Technologies and Expression Analysis (LTEA) Assay for Glutathione S-Transferase (GSTA2) using HepaRG (AID 2283497)
# In short: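 GSTA2 transcript levels came from Fluidigm TaqMan qRT-PCR normalized to three housekeeping genes, fitted in both directions against DMSO. HepaRG cultures received chemicals for 48 h in serum-free induction medium (0.5% DMSO), 8 half-log concentrations up to 100 uM, duplicate.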
# [14] = read-out: cysteine-aspartic acid protease (CASP8), CASP8 (gene 841); assay: LTEA_HepaRG_CASP8: Life Technologies and Expression Analysis (LTEA) Assay for cysteine-aspartic acid protease (CASP8) using HepaRG (AID 2283480)
# In short: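 CASP8 transcript measured by TaqMan qRT-PCR with ACTB/GAPDH/POLR2A normalization, after 48 h chemical exposure of HepaRG cells in serum-free induction medium. Eight concentrations, top 100 uM, half-log steps, 0.5% DMSO vehicle; fits in both directions versus DMSO.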
# [15] = read-out: DNA damage-inducible transcript 3 (DDIT3), DDIT3 (gene 1649); assay: LTEA_HepaRG_DDIT3: Life Technologies and Expression Analysis (LTEA) Assay for DNA damage-inducible transcript 3 (DDIT3) using HepaRG (AID 2283488)
# In short: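 DDIT3 transcript was quantified by qRT-PCR with ACTB/GAPDH/POLR2A normalization after 48 h chemical treatment of differentiated HepaRG cells in 0.5% DMSO. Dosing was eight-point, half-log, top 100 uM, duplicate wells. Curves fitted bidirectionally versus DMSO.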
# Sequence of Cytochrome P450 3A7 (Homo sapiens) (P24462 whole entry, looked up): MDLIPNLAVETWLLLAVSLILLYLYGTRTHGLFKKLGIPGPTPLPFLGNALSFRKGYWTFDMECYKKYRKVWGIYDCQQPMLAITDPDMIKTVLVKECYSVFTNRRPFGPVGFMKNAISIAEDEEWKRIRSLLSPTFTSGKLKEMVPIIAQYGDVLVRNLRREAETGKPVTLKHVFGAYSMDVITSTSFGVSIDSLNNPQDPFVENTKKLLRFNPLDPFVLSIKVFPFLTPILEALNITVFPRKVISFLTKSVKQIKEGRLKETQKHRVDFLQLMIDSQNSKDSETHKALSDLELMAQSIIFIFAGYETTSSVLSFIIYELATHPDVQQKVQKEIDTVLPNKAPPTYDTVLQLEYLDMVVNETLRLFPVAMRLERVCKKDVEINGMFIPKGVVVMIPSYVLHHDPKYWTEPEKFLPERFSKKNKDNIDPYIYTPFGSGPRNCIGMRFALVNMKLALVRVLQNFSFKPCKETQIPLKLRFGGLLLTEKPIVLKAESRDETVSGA
# Sequence of Cytochrome P450 3A4 (Homo sapiens) (P08684 whole entry, looked up): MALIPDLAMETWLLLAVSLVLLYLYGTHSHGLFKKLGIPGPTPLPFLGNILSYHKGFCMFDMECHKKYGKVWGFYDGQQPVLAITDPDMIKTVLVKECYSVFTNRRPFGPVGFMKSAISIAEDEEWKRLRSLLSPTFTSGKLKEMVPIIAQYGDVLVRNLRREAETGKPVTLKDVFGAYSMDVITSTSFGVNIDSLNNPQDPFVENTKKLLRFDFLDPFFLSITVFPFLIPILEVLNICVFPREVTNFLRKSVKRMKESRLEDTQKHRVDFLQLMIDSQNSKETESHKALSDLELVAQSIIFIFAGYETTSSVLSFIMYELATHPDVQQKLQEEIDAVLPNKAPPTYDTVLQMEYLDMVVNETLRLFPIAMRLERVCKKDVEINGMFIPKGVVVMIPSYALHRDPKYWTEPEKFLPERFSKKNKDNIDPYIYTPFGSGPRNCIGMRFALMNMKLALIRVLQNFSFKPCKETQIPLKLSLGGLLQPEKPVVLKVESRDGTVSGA
# Sequence of Cytochrome P450 2C19 (Homo sapiens) (P33261 whole entry, looked up): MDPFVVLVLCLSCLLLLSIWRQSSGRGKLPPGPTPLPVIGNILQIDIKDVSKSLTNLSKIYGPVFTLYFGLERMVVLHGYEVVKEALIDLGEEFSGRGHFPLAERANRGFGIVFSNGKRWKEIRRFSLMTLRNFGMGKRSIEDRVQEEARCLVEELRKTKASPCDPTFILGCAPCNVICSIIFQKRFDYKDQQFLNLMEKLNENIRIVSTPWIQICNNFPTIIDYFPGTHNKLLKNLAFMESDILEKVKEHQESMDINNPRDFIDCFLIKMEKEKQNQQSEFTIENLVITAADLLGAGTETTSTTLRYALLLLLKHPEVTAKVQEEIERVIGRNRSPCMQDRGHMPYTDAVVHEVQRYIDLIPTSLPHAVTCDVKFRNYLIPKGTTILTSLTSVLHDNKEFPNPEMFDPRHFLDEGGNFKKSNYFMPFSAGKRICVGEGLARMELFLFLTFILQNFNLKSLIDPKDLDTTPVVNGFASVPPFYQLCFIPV
smiles,measurement,setting,value
CCCOC(=O)NCCCN(C)C,outcome,[1],inactive
same,outcome,[2],inactive
same,outcome,[3],inactive
same,outcome,[4],inactive
same,outcome,CYP2C8 (gene 1558),inactive
same,outcome,CYP2C9 (gene 1559),inactive
same,outcome,CYP2E1 (gene 1571),inactive
same,outcome,CYP4A11 (gene 1579),inactive
same,outcome,[5],inactive
same,outcome,[6],inactive
same,outcome,[7],inactive
same,outcome,[8],inactive
same,outcome,[9],inactive
same,outcome,CYP3A5 (gene 1577),inactive
same,outcome,[10],inactive
same,outcome,[11],inactive
same,outcome,[12],inactive
same,outcome,[13],inactive
O=C(c1ccc(O)cc1O)c1ccc(O)cc1O,outcome,[1],inactive
same,outcome,[2],inactive
same,outcome,[14],inactive
same,outcome,[3],inactive
same,outcome,[4],inactive
same,outcome,CYP2C8 (gene 1558),inactive
same,outcome,CYP2C9 (gene 1559),inactive
same,outcome,CYP2E1 (gene 1571),inactive
same,outcome,CYP4A11 (gene 1579),inactive
same,outcome,[5],inactive
same,outcome,[15],inactive
same,outcome,[6],inactive
same,outcome,[7],inactive
same,outcome,[8],inactive
same,outcome,[9],inactive
same,outcome,CYP3A5 (gene 1577),inactive
same,outcome,[10],inactive
same,outcome,[11],inactive
same,outcome,[12],inactive
same,outcome,[13],inactive
CCCOC(=O)c1ccc(C(=O)OCCC)nc1,outcome,[1],inactive
same,AC50,[2],50 µM (active)
same,outcome,[3],inactive
same,outcome,CYP2C8 (gene 1558),inactive
same,outcome,CYP2C9 (gene 1559),inactive
same,outcome,CYP2E1 (gene 1571),inactive
same,outcome,CYP4A11 (gene 1579),inactive
same,outcome,[5],inactive
same,outcome,[15],inactive
same,outcome,[6],inactive
same,outcome,[7],inactive
same,outcome,[8],inactive
same,outcome,[9],inactive
same,outcome,CYP3A5 (gene 1577),inactive
same,outcome,[10],inactive
same,outcome,[11],inactive
same,outcome,[12],inactive
same,outcome,[13],inactive

# Reference: PubChem BioAssay (EPA / NIEHS)
